From PubChem BioAssay AID1159580 (chemical genetic matrix, 2015) come the findings set out here.

Hit rate of the full screen: of about 5,500 compounds, about 2,000 (36%) were called active. About 18% were inconclusive and are not listed. The list shows a part of the results. A number with no mark means an inactive call. Rule as the data show it: active = normalized growth mostly below about 0.91 (no sharp cut-off); inconclusive = no clear call, values can overlap the other calls; inactive = mostly above about 0.92.

The assay can be described thus: chemical genetic growth profiling, strain panel (AID 1159580).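 Also: tested at 20 µM; growth read once vehicle control cultures reached saturation at 30 °C; 1 = growth at the plate median or of vehicle wells.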 The settings on record: growth OD.
Where [1] appears, read: S. cerevisiae deletion strains, locus YHR030C, strain SLT2, stronger effect = lower value.
Where [2] appears, read: S. cerevisiae deletion strains, locus YAL013W, strain DEP1, stronger effect = lower value.
[3] abbreviates: S. cerevisiae deletion strains, locus YBR229C, strain ROT2, stronger effect = lower value.
Setting [4] is: S. cerevisiae deletion strains, locus YDL101C, strain DUN1, stronger effect = lower value.
Where [5] appears, read: S. cerevisiae deletion strains, locus YDL134C, strain PPH21, stronger effect = lower value.
[6] abbreviates: S. cerevisiae deletion strains, locus YDR150W, strain NUM1, stronger effect = lower value.
[7] abbreviates: S. cerevisiae deletion strains, locus YEL061C, strain CIN8, stronger effect = lower value.
Setting [8] is: S. cerevisiae deletion strains, locus YGR078C, strain PAC10, stronger effect = lower value.
The mark [9] stands for this setting: S. cerevisiae deletion strains, locus YGR229C, strain SMI1, stronger effect = lower value.
[10] abbreviates: S. cerevisiae deletion strains, locus YHR087W, strain rtc3, stronger effect = lower value.
Setting [11] is: S. cerevisiae deletion strains, locus YJL187C, strain SWE1, stronger effect = lower value.
Setting [12] is: S. cerevisiae deletion strains, locus YJR043C, strain POL32, stronger effect = lower value.
Setting [13] is: S. cerevisiae deletion strains, locus YJR075W, strain HOC1, stronger effect = lower value.
Where [14] appears, read: S. cerevisiae deletion strains, locus YKL190W, strain CNB1, stronger effect = lower value.
Where [15] appears, read: S. cerevisiae deletion strains, locus YLR039C, strain RIC1, stronger effect = lower value.
The mark [16] stands for this setting: S. cerevisiae deletion strains, locus YLR058C, strain SHM2 (second series), stronger effect = lower value.
Where [17] appears, read: S. cerevisiae deletion strains, locus YLR085C, strain ARP6, stronger effect = lower value.
The mark [18] stands for this setting: S. cerevisiae deletion strains, locus YLR262C, strain YPT6, stronger effect = lower value.
[19] abbreviates: S. cerevisiae deletion strains, locus YML094W, strain GIM5, stronger effect = lower value.
Where [20] appears, read: S. cerevisiae deletion strains, locus YMR219W, strain ESC1, stronger effect = lower value.
Where [21] appears, read: S. cerevisiae deletion strains, locus YMR263W, strain SAP30, stronger effect = lower value.
Where [22] appears, read: S. cerevisiae deletion strains, locus YNL153C, strain GIM3, stronger effect = lower value.
Setting [23] is: S. cerevisiae deletion strains, locus YNL298W, strain CLA4 (second series), stronger effect = lower value.
Setting [24] is: S. cerevisiae deletion strains, locus YNL322C, strain KRE1, stronger effect = lower value.
Where [25] appears, read: S. cerevisiae deletion strains, locus YNR030W, strain Alg12, stronger effect = lower value.
[26] abbreviates: S. cerevisiae deletion strains, locus YPL055C, strain LGE1, stronger effect = lower value.
Where [27] appears, read: S. cerevisiae deletion strains, locus YPL241C, strain CIN2, stronger effect = lower value.
[28] abbreviates: S. cerevisiae deletion strains, locus YPR135W, strain CTF4, stronger effect = lower value.
Setting [29] is: S. cerevisiae strains, strain wild type, stronger effect = lower value.

With `CN(C(=O)C(Cl)Cl)c1ccc(OC(=O)c2ccco2)cc1`, the normalized growth is 0.959 under setting [1]; 0.98 (S. cerevisiae deletion strains, locus YHR079C, strain IRE1, stronger effect = lower value); 0.973 (S. cerevisiae deletion strains, locus YJL095W, strain BCK1, stronger effect = lower value); 0.915 (S. cerevisiae deletion strains, locus YJR066W, strain TOR1, stronger effect = lower value); 1.05 (S. cerevisiae deletion strains, locus YLR113W, strain HOG1, stronger effect = lower value); 0.96 (S. cerevisiae deletion strains, locus YNL183C, strain NPR1, stronger effect = lower value). For the same molecule, the normalized growth (S. cerevisiae deletion strains, locus YOR231W, strain MKK1, stronger effect = lower value) is 0.975 and the normalized growth (S. cerevisiae deletion strains, locus YPL256C, strain CLN2, stronger effect = lower value) is 1.
Regarding `CC(C)S(=O)(=O)c1csc(C(N)=O)c1Cl`, the normalized growth is 1.01 under setting [2]; 1.02 under setting [3]; 1.02 (S. cerevisiae deletion strains, locus YCL061C, strain MRC1, stronger effect = lower value); 0.989 under setting [4]; 1.01 under setting [5]; 0.958 under setting [6]. Besides, the normalized growth is 1.04 under setting [7]; 1 under setting [8]; 1 under setting [9]; 1.09 under setting [1]; 1 under setting [10]; 0.983 under setting [11]. In addition, the normalized growth runs as follows: under setting [12], 1.01; under setting [13], 1.01; under setting [14], 1.01; under setting [15], 1.05; under setting [16], 1.01; under setting [17], 1.02. For the same molecule, the normalized growth reads like this: under setting [18], 1.05; under setting [19], 0.996; under setting [20], 1.01; under setting [21], 0.996; (S. cerevisiae deletion strains, locus YMR307W, strain GAS1, stronger effect = lower value) 1.01; under setting [22], 1. The normalized growth under setting [23] was 1.04; the normalized growth under setting [24] is 1.01; the normalized growth under setting [25] is 1.03; the normalized growth under setting [26] is 0.954; the normalized growth under setting [27] is 0.991; the normalized growth under setting [28] is 1.07. In addition, the normalized growth under setting [29] was 1.02.
For the molecule `COC(=O)c1scc(S(=O)(=O)C(C)C)c1N/N=C(/C#N)C(=O)c1ccccc1`, the normalized growth reads like this: under setting [2], 0.965; under setting [3], 0.974; under setting [4], 0.986; under setting [5], 0.974; under setting [6], 0.973; under setting [7], 0.965. In addition, the normalized growth is 0.969 under setting [8]; 0.971 under setting [9]; 0.929 under setting [1]; 0.927 under setting [10]; 1.03 under setting [11]; 0.995 under setting [12]. Besides, the normalized growth under setting [13] is 0.961; the normalized growth under setting [14] is 0.976; the normalized growth under setting [15] was 0.902; the normalized growth under setting [16] is 0.954; the normalized growth under setting [17] was 1.06; the normalized growth under setting [18] is 0.839. In addition, the normalized growth under setting [19] is 1.04; the normalized growth under setting [20] is 0.95; the normalized growth under setting [21] was 0.905; the normalized growth under setting [22] is 0.998; the normalized growth under setting [23] is 0.983; the normalized growth under setting [24] is 0.942 (active). Besides, the normalized growth was 1.01 under setting [25]; 0.923 (S. cerevisiae deletion strains, locus YOL006C, strain TOP1, stronger effect = lower value); 0.885 under setting [26]; 1.02 under setting [27]; 0.928 under setting [28]; 0.967 under setting [29].
